# Compounds without any hit were thinned out: in the full panel of roughly 83,000, 20% have a hit.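 Values shown are percent growth following 48 h exposure of cells in 96-well plates to a single concentration of compound; below 10 was considered active.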 Values without a mark were called inactive. Activity calls are given as the source filed them.
# How the values were obtained:
# Assay in all cases: NCI-60 one-dose screen, 48 h (100 = growth as untreated, 0 = no growth, -100 = all killed)
# Details in all cases: 10 µM unless noted
# HCT-15 colon = system: HCT-15 colon
# HT29 colon = system: HT29 colon
# SNB-75 CNS = system: SNB-75 CNS
# SNB-19 CNS = system: SNB-19 CNS
# U251 CNS = system: U251 CNS
# PC-3 prostate = system: PC-3 prostate
# SK-MEL-5 melanoma = system: SK-MEL-5 melanoma
# UACC-62 melanoma = system: UACC-62 melanoma
# LOX IMVI melanoma = system: LOX IMVI melanoma
# SK-MEL-28 melanoma = system: SK-MEL-28 melanoma
# SK-MEL-2 melanoma = system: SK-MEL-2 melanoma
# EKVX NSCLC = system: EKVX NSCLC
# SN12C renal = system: SN12C renal
# UO-31 renal = system: UO-31 renal
# TK-10 renal = system: TK-10 renal
# ACHN renal = system: ACHN renal
# CAKI-1 renal = system: CAKI-1 renal
# A498 renal = system: A498 renal
# CCRF-CEM leukemia = system: CCRF-CEM leukemia
# MOLT-4 leukemia = system: MOLT-4 leukemia
SMILES,growth (HCT-15 colon),growth (HT29 colon),growth (SNB-75 CNS),growth (SNB-19 CNS),growth (U251 CNS),growth (PC-3 prostate),growth (SK-MEL-5 melanoma),growth (UACC-62 melanoma),growth (LOX IMVI melanoma),growth (SK-MEL-28 melanoma),growth (SK-MEL-2 melanoma),growth (EKVX NSCLC),growth (SN12C renal),growth (UO-31 renal),growth (TK-10 renal),growth (ACHN renal),growth (CAKI-1 renal),growth (A498 renal),growth (CCRF-CEM leukemia),growth (MOLT-4 leukemia)
Cc1ccc2c(c1)/C(=C/C(=O)c1cc3ccccc3oc1=O)C(=O)N2,-20.4% (active),59.9%,88.7%,87.8%,73.9%,73.5%,94.2%,49.7%,27.4%,55.7%,72.6%,78.2%,67.8%,55.2%,80.7%,-63.2% (active),76.9%,128%,3.14% (active),32.8%
Cc1nn(-c2ccccc2)c2nc(C)n(CC(=O)N/N=C/c3cccc([N+](=O)[O-])c3)c(=O)c12,96.2%,102%,79.5%,77%,98.3%,80.1%,97.6%,81.3%,88.8%,106%,101%,76.8%,89.1%,69.7%,103%,104%,88%,95.8%,85.1%,88%
COc1nc(N)ncc1-c1ccc2ncnc(N3CCc4cc(F)c(Cl)cc43)c2c1,23.7%,36.7%,-52.7% (active),1.32% (active),-44.9% (active),66.3%,57.5%,50%,14.5%,31.3%,25.7%,24.2%,-40.9% (active),-32.4% (active),-50% (active),-84.7% (active),4.22% (active),-15.6% (active),61.6%,62.9%
Cc1[nH]nc2ccc3nc(-c4cn[nH]c4C(F)(F)F)c4c(c3c12)CCCC4,-4.58% (active),5.08% (active),-9.8% (active),3.47% (active),7.24% (active),4.97% (active),-51.2% (active),-57.3% (active),-39.9% (active),-20.1% (active),-68.2% (active),-40.5% (active),-22.4% (active),-30.5% (active),-56.2% (active),1.85% (active),-9.8% (active),-61.1% (active),-12.1% (active),2.2% (active)
O=C(NN1C(=O)/C(=C/C=C/c2ccc([N+](=O)[O-])o2)SC1=S)c1ccncc1,-78.9% (active),-67.2% (active),-38.6% (active),-96.8% (active),-91.2% (active),-63% (active),-99.5% (active),-100% (active),-94% (active),-88.9% (active),-79.3% (active),-92% (active),-99.9% (active),-97.2% (active),-91% (active),-100% (active),-100% (active),18.9%,-43.9% (active),-38.8% (active)
COc1ccc2c(c1)C(=O)N(C)C2C1c2c(cc3c(c2OC)OCO3)CCN1C (stereo not given),22.5%,33.2%,37.3%,49.1%,42.7%,46.9%,24.9%,26.8%,46.7%,55.9%,57.5%,62.6%,76.9%,49.4%,78.6%,46.5%,31.6%,91.5%,66.3%,46.4%
Nc1nc(-c2ccccc2)c(N=Nc2ccc(Cl)cc2Cl)s1,-86% (active),-60.4% (active),-36.5% (active),-18.1% (active),-10.7% (active),-1.78% (active),-99.2% (active),-49.5% (active),-99.5% (active),-55.8% (active),-61.1% (active),-30.5% (active),-95% (active),-20% (active),-13.9% (active),-31.2% (active),-34.3% (active),-16.8% (active),-0.55% (active),-24.6% (active)
CCOc1ccccc1NC(=O)N/C(N)=N/c1nc2ccccc2s1,2.52% (active),-48.7% (active),32.8%,14.7%,10.4%,23.3%,-40.9% (active),28.1%,0.997% (active),54.3%,38.7%,42.9%,8.49% (active),44.6%,63%,18.5%,17.8%,90.9%,0.25% (active),7.53% (active)
COc1ccc(NC(=O)Cn2c(/C=C/c3cccc(Br)c3)nc3ccccc3c2=O)cc1,70.9%,51.9%,-29.7% (active),49.3%,-1.66% (active),79.3%,78.5%,68.4%,28.8%,70.2%,80.3%,81.8%,5.79% (active),-60.6% (active),-39.4% (active),-51.1% (active),55.7%,-51.1% (active),86.8%,86.5%
CC1=C(C(=O)Nc2ccccc2)C(c2ccc3ccccc3c2)n2c(nc3ccccc32)N1 (stereo not given),40.5%,69%,-11.1% (active),79.4%,28.6%,21.7%,87.3%,75%,9.5% (active),63.2%,106%,85%,14.4%,75%,116%,52.7%,60.9%,134%,11.1%,12.7%
Nc1nnc(CS(=O)(=O)c2ccccc2)s1,99.9%,94.6%,102%,103%,95.6%,93%,131%,91%,84.6%,112%,113%,103%,106%,77.1%,98.7%,104%,88.8%,137%,102%,103%
COc1ccc2[nH]c(O)c(N=Nc3nc(-c4ccccc4)cs3)c2c1,24.9%,50.5%,-1.94% (active),20%,-31% (active),16%,68.8%,30.8%,14.3%,45%,83.7%,14.4%,2.85% (active),4.1% (active),25.5%,-16.5% (active),14%,-34.8% (active),44%,42.5%
COc1cccc(-c2ccc(/C=N/NC(=O)c3[nH]c4ccc(Br)cc4c3-c3ccccc3)s2)c1,3.37% (active),-32.2% (active),36.8%,11.7%,-23% (active),23.7%,-60.9% (active),-17.1% (active),4.04% (active),8.82% (active),-3.93% (active),17.9%,0.265% (active),19.9%,8.47% (active),7.04% (active),9.77% (active),63.2%,16%,6.82% (active)
C[C@H](NC(=O)c1ccc2c(-c3ccc(C(F)(F)F)cc3)cccc2c1)c1ccccn1,20.4%,26.6%,87.3%,42%,42.3%,34.2%,34.7%,60.3%,43.7%,74.6%,67.2%,22.8%,42%,13.6%,42.6%,41.1%,38.8%,72.5%,38.6%,19.4%
CS(=O)(=O)Nc1cccc(-n2cnc3cc(-c4ccc(O)cc4)ccc32)c1,30.9%,16%,53.8%,25.4%,26.2%,45.8%,19.7%,26.3%,41.9%,63.2%,27.2%,51.6%,41.1%,44.3%,93%,49.7%,30.6%,149%,22.2%,24.4%
CN(CCSSCCN1CCOCC1)C(=O)Oc1cc2c(c3ccccc13)[C@H](CCl)CN2C(=O)c1cc2cc(OCCCN3CCC3)ccc2[nH]1,-49.3% (active),-40.5% (active),-46% (active),-100% (active),-60.3% (active),-21.9% (active),-89.6% (active),-72.7% (active),-73% (active),-58% (active),-84.3% (active),-61.3% (active),-9.12% (active),-16.7% (active),-10.3% (active),-66.8% (active),-48.1% (active),-14.5% (active),-41.3% (active),-39.8% (active)

# Source: PubChem BioAssay (NCI)
